Vc quorum ag – quorum light induction in luxS cqsA deficient V. cholerae | V. cholerae BH1578 lux reporter, luminescence, 6 h | activation, % at 18.7 µM | actives 0.16% (n = 350,000) | AID 588436; in the data active = activation mostly above about 9.7%, no sharp cut-off
RecA splice inh – inhibitors of M. tuberculosis RecA intein splicing | P9WHJ3 | cell-free RecA intein splicing, fluorescence | inhibition, % (test concentration not listed) | actives 0.75% (n = 290,000); in the data active = inhibition above about 30%;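 also: 0% = vehicle wells and 100% = reference inhibitor control wells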
Mtb FBA inh – inhibitors of M. tuberculosis fructose-bisphosphate aldolase; P9WQA3; purified M. tuberculosis FBA, fluorescence read-out; actives 2.3% (n = 360,000); inhibition, % at 1 µM; AID 588726;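 also: 0% = vehicle and 100% = reference inhibitor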
Mtb UGM inh – Mtb UDP-galactopyranose mutase inhibition. P9WIQ1. purified UGM, fluorescence polarization probe displacement. inhibition, % at 10 µM. actives 0.06% (n = 320,000). AID 504406; in the data active = inhibition above about 10%, passing the limit was not always enough
GDH-TPI counter-1 – counter-screen for M. tuberculosis FBA inhibitors: GDH-TPI coupled enzymes; GDH-TPI coupled enzyme counterscreen, NADH absorbance; actives 1.2% (n = 360,000); inhibition, % at 4.8 µM; in the data active = inhibition above about 30%;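 also: 0% = DMSO wells and 100% = wells lacking the enzyme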
Rv3671c protease – Rv3671c (M. tuberculosis) protease inhibition | P9WHR9 | inhibition, % at 5.96 µM | actives 0.048% (n = 320,000) | AID 2606; in the data active = inhibition above about 38%;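 also: extracellular domain of Rv3671c used as enzyme; 0% = enzyme with DMSO and 100% = no enzyme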
Target sequence (P9WHR9 whole entry, looked up, the tested form may be a part): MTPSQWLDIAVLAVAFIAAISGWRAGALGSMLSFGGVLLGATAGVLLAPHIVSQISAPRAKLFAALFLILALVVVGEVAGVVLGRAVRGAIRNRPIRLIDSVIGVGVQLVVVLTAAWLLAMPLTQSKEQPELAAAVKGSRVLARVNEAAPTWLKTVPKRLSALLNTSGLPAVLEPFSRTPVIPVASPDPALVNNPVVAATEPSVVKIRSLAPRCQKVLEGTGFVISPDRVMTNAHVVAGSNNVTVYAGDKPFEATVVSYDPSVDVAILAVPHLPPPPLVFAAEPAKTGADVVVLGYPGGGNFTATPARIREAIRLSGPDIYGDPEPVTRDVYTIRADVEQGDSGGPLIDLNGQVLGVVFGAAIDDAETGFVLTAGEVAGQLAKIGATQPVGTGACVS
Mtb FBA confirm – confirmation of M. tuberculosis fructose-bisphosphate aldolase inhibitors | shares compounds with Mtb FBA inh | purified M. tuberculosis FBA, fluorescence read-out | inhibition, % at 1 µM | actives 78% (n = 5,600) | AID 651616;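 also: 0% = vehicle wells and 100% = reference inhibitor wells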
GDH-TPI counter-2 – inhibits GDH-TPI coupling enzymes, flagging Mtb FBA hits | shares compounds with Mtb FBA inh | GDH-TPI coupled enzyme counterscreen, fluorescence | inhibition, % at 1 µM | actives 81% (n = 5,600) | AID 652141; in the data active = inhibition above about 10%
* hit, by the source's call; i = inactive; · = no result shown; + = active, no number. The list is not random: actives were taken first. Their share in the collection is about 4.1%. Rule as the data show it, unless noted: active = inhibition above about 27%; inactive = the rest.

SMILES	Vc quorum ag	RecA splice inh	Mtb FBA inh	Mtb UGM inh	GDH-TPI counter-1	Rv3671c protease	Mtb FBA confirm	GDH-TPI counter-2
O=C(O)/C=C/C(=O)Nc1ccc(OC(F)(F)Cl)cc1	0	7	-1	-1	3	2	·	·
CCOC(=O)N(C)c1c(CC)nc2c(OCc3cc(Cl)cc(Cl)c3)cccn12	i	·	-2	·	3	·	·	·
CCCCN(CC)C(=O)c1cc2c(=O)n3cccc(C)c3nc2s1	i	-15	70*	0	11	0	+	167*
CNC(=O)C[C@H]1C(=O)N(c2ccccc2)C[C@@H]1CSC	0	·	0	·	-9	·	·	·
N#CC(C#N)c1ccnc2ccccc12	-5	·	-1	·	3	·	·	·
C/C(=N\O)c1ccc2c3ccccc3n(C)c2c1	i	1	44*	0	5	-6	+	169*
COC(=O)c1sc(-c2ccc(C(C)(C)C)cc2)cc1NC(=O)CCC(=O)O	-1	7	14	-2	30	-12	·	·
CCN1CCN(CCCNC(=O)c2cc3c(=O)oc4ccc(C)cc4c3s2)CC1	i	-1	9	0	25	-4	·	·
Cc1cc(OCC(=O)OC(C)(C)C)c2c3c(c(=O)oc2c1)CCC3	7	-5	2	0	4	0	·	·
CSCCC(NC(=O)c1ccccc1Br)C(=O)N1CCCCCCC1 (stereo unspecified)	i	3	-3	-3	8	-3	·	·
Nc1ccc2nc3n(c(=O)c2c1)CCC3	0	-3	110*	-1	9	-4	4	1
COc1cccc(/C=N/Nc2ccccc2C(=O)O)c1O	0	-5	0	1	6	-4	·	·
CSc1nnc(-c2cccn(Cc3cccc(Cl)c3)c2=O)o1	i	0	87*	-1	1	1	+	+
Cc1ccc2[nH]ccc(=O)c2c1	i	0	30*	1	12	1	52*	39*
Cn1c(=O)c2cc(NC(=S)NC3CC3)ccc2n1Cc1ccccc1	i	·	41*	·	3	·	7	-1
Nc1ccc2c(c1)[nH]c(=O)c1ccccc12	-1	·	69*	·	5	·	3	3
Cc1ccc(NC(=O)C2CCN(S(=O)(=O)c3ccc4c(c3)NC(=O)CO4)CC2)cc1	-1	0	-3	-3	-4	-14	·	·
COc1ccc(-c2nc(C#N)c(N3CCN(c4ccccc4)CC3)o2)cc1	0	1	1	-5	-2	9	·	·
COc1ccc2oc(C(=O)OCC(=O)N(C)C3CCCCC3)c(C)c2c1	-4	-1	38*	1	6	5	2	-6
CC(=O)Oc1c(-c2ccc(Br)o2)oc2ccccc2c1=O	0	-62	79*	-3	30	-1	47*	41*
Cn1nc(-c2ccc(Cl)cc2)c2cc(C(=O)NCCCN3CCCC3)sc21	i	·	35*	-1	13	-10	81*	71*
CSc1ccc(/C=C/C(=O)OCC(=O)NC2CC2)cc1	1	·	46*	-4	25	1	95*	68*
O=C(Nc1ccccc1)Nc1nnc(/C=C/c2ccccc2Cl)s1	i	-1	4	1	3	-4	·	·
Cc1ccc[n+](-c2[nH]c(=O)sc2/C=N/N=C(\[O-])c2cccnc2)c1	0	-3	-3	-1	0	2	·	·
COC(=O)[C@]1(C)N[C@H](CN(C)C(=O)Nc2ccccc2)[C@@H]2C(=O)N(C)C(=O)[C@@H]21	-7	·	0	0	-10	3	·	·
SMILES	Vc quorum ag	RecA splice inh	Mtb FBA inh	Mtb UGM inh	GDH-TPI counter-1	Rv3671c protease	Mtb FBA confirm	GDH-TPI counter-2
COc1ccc2c(c1)c1ncn(CCc3ccccc3)c(=O)c1n2C	0	5	105*	-2	16	-19	106*	91*
CCOc1ccc(C(NC(C)=O)c2ccc(OC)c(OC)c2)cc1 (stereo unspecified)	i	-1	-4	1	-1	-20	·	·
O=C(Nc1ccccc1)c1cccc(=O)o1	0	0	52*	2	33*	-3	197*	174*
CCCOC(=O)C1=C(C)NC2=C(C(=O)CC(C)(C)C2)C1c1cccnc1 (stereo unspecified)	i	·	36*	0	7	-3	+	+
COc1cc2c(cc1OC)CC[N+](C)=C2	0	-42	95*	-2	15	-9	111*	76*
COc1ccc2oc(C(=O)OCC(=O)N(C)C3CCS(=O)(=O)C3)c(C)c2c1 (stereo unspecified)	-1	-1	45*	1	9	0	73*	53*
O=C(Nc1nc2ccc(SC(F)F)cc2s1)c1ccc(NS(=O)(=O)c2ccc(F)c(F)c2)cc1	0	1	55*	0	29	-213	+	+
O=C(Nc1cccnc1N1CCOCC1)c1cc2ccccc2oc1=O	i	0	-4	-3	11	2	·	·
CCOC(=O)CSc1n[nH]c(NC(=O)CC)n1	-4	3	3	-4	-7	-8	·	·
COc1ccccc1Oc1coc2c(CN3CCOCC3)c(O)ccc2c1=O	-6	-9	80*	1	8	7	+	156*
O=C(N/N=C/C(Cl)=C\c1ccccc1)c1cccs1	1	2	1	1	28	-18	·	·
CSc1nc2ncc3c(n2n1)CC1c2ccccc2CCN1C3=O (stereo unspecified)	-1	-14	53*	1	10	-9	76*	58*
O=C(c1cc(-c2ccco2)nc2ccccc12)N1CCCC(C(F)(F)F)C1 (stereo unspecified)	-2	·	102*	-2	2	10	+	+
Oc1ccc(C2=NN(c3ccccc3)C(c3ccc(F)cc3)C2)cc1 (stereo unspecified)	i	19	101*	2	-7	0	165*	148*
Cc1ccc(C)c(Cn2c3ccccc3c3cnn(CC(=O)NCCCN4CCCCC4)c(=O)c32)c1	0	3	5	-1	0	-5	·	·
Fc1ccccc1/C=N/Nc1ncnc2nc[nH]c12	·	-7	-2	-1	28	10	·	·

Bioassay records (PubChem)
